Experimental findings from PubChem BioAssay AID1851 (National Center for Advancing Translational Sciences (NCATS), 2009) are described below.

Where “and” joins values, the source holds several entries; their conditions need not be identical. Equal entries are not always repeated. About 4,000 (25%) of roughly 16,000 compounds were called active. Another 26% or so got no clear call; they are omitted. Only a sample is shown. A number with no mark means an inactive call. Calls follow the shape of the dose curve; as a rule, active = well fitted curve in the direction sought with a large enough effect; inconclusive = small, poorly fitted or top-dose-only effect, or effect the other way; inactive = no such curve, though single readings can be large or run the other way.
% is scaled to controls: 0 for no effect and ±100 for the full control effect.

Chain of Cytochrome P450 2C9 (Homo sapiens) (P11712 whole entry, looked up): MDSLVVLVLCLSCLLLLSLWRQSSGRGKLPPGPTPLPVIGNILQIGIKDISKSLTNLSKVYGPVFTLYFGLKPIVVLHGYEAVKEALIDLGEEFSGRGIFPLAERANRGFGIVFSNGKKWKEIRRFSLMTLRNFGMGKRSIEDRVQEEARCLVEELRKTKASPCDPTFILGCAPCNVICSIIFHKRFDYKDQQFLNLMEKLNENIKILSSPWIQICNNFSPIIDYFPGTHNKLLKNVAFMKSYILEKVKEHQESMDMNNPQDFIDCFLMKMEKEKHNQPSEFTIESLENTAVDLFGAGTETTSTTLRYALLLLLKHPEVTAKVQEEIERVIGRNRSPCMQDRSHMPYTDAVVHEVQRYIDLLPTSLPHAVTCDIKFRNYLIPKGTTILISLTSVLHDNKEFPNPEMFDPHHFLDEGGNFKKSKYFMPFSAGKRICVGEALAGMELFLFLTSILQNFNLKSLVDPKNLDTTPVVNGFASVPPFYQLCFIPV

The assay has as its target Cytochrome P450 2C9 (Homo sapiens) (UniProt P11712). In words: Cytochrome panel assay with activity outcomes. As to conditions: recombinant CYP, pro-luciferin dealkylation, luminescence, p450-cyp2c9; series mostly up to 57.1 µM; activity, negative = inhibition: at the top concentration.
With `S=C1NCN2CCN(CC2)CNC(=S)C(=S)NCN2CCN(CC2)CNC1=S`, the activity, negative = inhibition is -2.75% [at 11.4 µM].
In the case of `COCC(=O)N1CCC2(CCCN(c3ccncc3)C2)CC1`, the “activity, negative = inhibition” value is -17.3%.
As for `Cc1[nH]n(C(C)(C)C)c(=O)c1Sc1ccc(Cl)cc1`, the AC50 is 12.6 µM (active).
`Cc1noc(C)c1-c1cncnc1Nc1ccccc1`: the activity, negative = inhibition is -0.353% [at 2.29 µM].
The same measure, in the same setting: the same measure for `CN(C)Cc1ccccc1-c1ccc2ncnc(N(C)C)c2c1`: 9.43% [at 2.29 µM]; for `COc1c(Cl)cc(Cl)cc1CNCCNCC(C)O` (stereo not drawn): 15.2%; for `Cc1ccc(/C=N\NC(=O)c2cc(OCC(F)(F)F)ccc2OCC(F)(F)F)cc1`: -1.33%.
Turning to `c1ccc(NCCSc2nc3ccccc3s2)cc1`, the activity, negative = inhibition is -12.4% [at 11.4 µM].
Same read-out and setting: the same measure for `COc1ccc(COC(=O)N/N=C2/C[C@@H](O)[C@@H](O)[C@@H]3[C@@H]4C(=O)N(c5cccc(Oc6ccccc6)c5)C(=O)[C@H]4CC[C@H]23)cc1`: -15.2% [at 11.4 µM]; for `O=C(Nc1cccc(F)c1)N1CC2(CCN(C(=O)c3csnn3)CC2)C1`: 4.96%.
For the compound `COc1cc(CNC(=O)CCCC/C=C\C(C)C)ccc1O`, the AC50 was 2 µM (active).
On the same count and under the same terms, the same measure for `CC(C)(C)NC(=O)CSC(=Nc1ccc(F)cc1)NC#N`: 12.6 µM (active).
In the case of `Cc1ccc2nc(NC(=O)COC(=O)CSc3nc(C)cc(C)n3)sc2c1`, the AC50 is 3.98 µM (active).
Regarding `Cc1nc2c(n1C1CCCCC1)C(=O)c1ccccc1C2=O`, the AC50 was 15.8 µM (active).
Regarding `CCOC(=O)N/N=C1/C[C@@H](O)[C@@H](O)[C@@H]2[C@@H]3C(=O)N(CC)C(=O)[C@H]3CC[C@H]12`, the “activity, negative = inhibition” value is 8.47% [at 11.4 µM].
On to `COc1ccc(COC(=O)N/N=C2/C[C@@H](O)[C@@H](O)[C@@H]3[C@H]4C(=O)N(c5ccc(F)cc5F)C(=O)[C@@H]4CC[C@@H]23)cc1`, for which the “activity, negative = inhibition” value is -15.8% [at 11.4 µM].
Take `COc1cccc(-c2ccc3ncnc(N(C)C)c3c2)c1`: the activity, negative = inhibition was -9.73% [at 2.29 µM].
For `OC[C@@H](O)CNc1ncnc2ccccc12`, the activity, negative = inhibition was 23.8% [at 11.4 µM].
The same measure, in the same setting: in the case of `COc1ccc(-n2c(=O)c(-c3cccs3)nc3cnc(N4CCNCC4)nc32)cc1` it was -27.1%; in that of `O=[N+]([O-])c1ccc(Cl)c(-c2ccc(/C=N/c3c(-c4ccco4)nc4ccccn34)o2)c1`, 7.09%.
As for `CON(C)C(=O)c1nnc2c3ccccc3n(S(=O)(=O)c3ccc(C)cc3)c2n1`, the activity, negative = inhibition is 12.1% [at 11.4 µM] and -11.7% [at 11.4 µM].
On to `Cc1cc(C)n(-c2nc(NC(C)C)nc(NC(C)C)n2)n1`, for which the “activity, negative = inhibition” value is -25.2%.
The same measure, in the same setting: in the case of `COc1cc(N2CCOCC2)ncn1` it was -23.1%; in that of `CN(C)CC(CN(C)C)c1ccccn1`, -2.56% [at 11.4 µM].
The same measure, in the same setting: the same measure for `c1cncc(-c2cc(-c3cc(-c4cccnc4)n[nH]3)[nH]n2)c1`: 8.46% [at 11.4 µM].
On the same count and under the same terms, the same measure for `Cc1cc(C)c(C)c(S(=O)(=O)ON2C(=O)c3ccccc3C2=O)c1C`: 14%.
Regarding `O=C(O)C[C@H](Cc1ccccc1Cl)C(=O)O`, the activity, negative = inhibition is 2.18% [at 11.4 µM].
The same measure, in the same setting: the same measure for `CN1CCN(c2ncc3ncc(=O)n(CCc4ccccc4)c3n2)CC1`: -24.4%.
In the case of `CCN(c1ccc(NC(=O)COC(=O)c2ccc3ccccc3n2)cc1)C(C)C`, the AC50 is 20 µM (active).
With `CCN1C(=O)c2cccc3c(NC(=O)c4cccc(N5C(=O)CCC5=O)c4)ccc1c23`, the “activity, negative = inhibition” value is -16.7%.
With `N[C@H](CCC(=O)NCS(=O)(=O)O)C(=O)O`, the “activity, negative = inhibition” value was -16.3%.
On to `O=S(=O)(NCCNC/C=C\c1ccc(Br)cc1)c1cccc2cnccc12`, for which the “activity, negative = inhibition” value was -8.85%.
The same measure, in the same setting: the same measure for `CCOC(=O)c1c(-c2cccc(C)c2)csc1NC(=O)c1c(-c2ccccc2)noc1C`: -23%.
For `O=C(CSCc1ccccc1Cl)NNC(=O)c1ccccc1`, the “activity, negative = inhibition” value was -11.5%.
In the case of `Cc1cccc(NC(=O)CSc2nc(-c3ccccc3)c(C#N)c(=O)[nH]2)c1C`, the AC50 is 0.355 µM (active).
Still for that read-out and setting: the same measure for `COc1ccccc1CN1CCC2(CC1)CCN(C(=O)c1cccn1C)CC2`: “inactive”.
For the compound `Cc1ccc(S(=O)(=O)/C=C\C#N)cc1`, the AC50 (commonly the concentration at which the activity in the assay is half-maximal) was 12.6 µM (active).
With `O=C(NCCCN1CCCC1=O)c1ccc(CNS(=O)(=O)c2ccc(F)cc2)cc1`, the “activity, negative = inhibition” value was -31.1%.
On to `CC[C@H]1CC[C@H]2[C@@H]3CC=C4C[C@H](OC(C)=O)[C@@H](N)C[C@@]4(C)[C@H]3CC[C@@]12C`, for which the activity, negative = inhibition is 13.7% [at 11.4 µM].
Regarding `COc1cc2nc(N3CC=[N+](C(=O)c4ccco4)CC3)nc(N)c2cc1OC`, the “activity, negative = inhibition” value was -8.49%.
Regarding `CC(Oc1ccc(-c2ccccc2)c(F)c1)c1ccn(S(=O)(=O)c2ccc(Cl)cc2)n1` (stereo not drawn), the AC50 is 7.08 µM (active).
For the compound `N[C@H](CCC(=O)N[C@H](CSN=O)C(=O)NCC(=O)O)C(=O)O`, the AC50 is 5.01 µM (active).
For the compound `Cc1cccc(CNc2ncncc2-c2ccc3c(c2)OCO3)c1`, the activity, negative = inhibition was -20.1% [at 2.29 µM].
On the same count and under the same terms, in the case of `Cc1ccc(-c2ccc(CCC(=O)O)o2)cc1` it was -27.5%.
With `CNc1nc(-c2cccc(NS(C)(=O)=O)c2)nc2ccccc12`, the activity, negative = inhibition is 27.5% [at 2.29 µM].
Take `CCCC(=O)Nc1nc2n(n1)C(c1ccccc1)CC(=O)N2` (stereo not drawn): the “activity, negative = inhibition” value is -10.9%.
Still for that read-out and setting: the same measure for `CC1CCOC2(O1)C(=O)N(CN1CCN(c3ccccc3F)CC1)c1ccccc12` (stereo not drawn): 24.7%; for `COc1cccc(-c2cncnc2NCc2cccnc2)c1`: -10.5% [at 2.29 µM].
As for `CCOC(=O)c1ccccc1NC(=O)/C(C)=C/C(=O)O`, the “activity, negative = inhibition” value was -17%.
On to `CN(C)c1ncc2ncc(=O)n(Cc3ccc(F)cc3)c2n1`, for which the AC50 was 10 µM (active).
Consider `Cc1sc2ccccc2[n+]1CCC(C)S(=O)(=O)[O-]` (stereo not drawn), for which the “activity, negative = inhibition” value was -33%.
For `Cn1cccc1C(=O)N1CCC2(CC1)CN(C(=O)Nc1ccccc1)C2`, the “activity, negative = inhibition” value was 8.52%.
As to `COc1ccccc1S(=O)(=O)Nc1ccc(-c2nnc3n2CCCCC3)cc1`, the “activity, negative = inhibition” value is -3.81%.
For the compound `NC1=N[C@H](c2ccc(Cl)cc2)N(c2ccc(S(=O)(=O)Nc3ncccn3)cc2)C(N)=N1`, the activity, negative = inhibition is 14.6% [at 11.4 µM].
Still for that read-out and setting: in the case of `CCCn1nc(Oc2nc(NCC)nc(NC(C)C)n2)ccc1=O` it was -18.8%.
Regarding `CCCCc1nc(SCC(=O)Nc2ncccn2)n[nH]1`, the “activity, negative = inhibition” value is -1.7%.
For the compound `O=C(CCN1CCN(c2ccccc2F)CC1)Nc1ccccc1F`, the AC50 was 3.98 µM (active).
For the compound `CC(C)C1NC(=S)N(Cc2ccccc2)C1=O` (stereo not drawn), the AC50 was 8.91 µM (active).
Still for that read-out and setting: in the case of `COc1cccc(CN2C(=O)N(C(C)C)C(N(O)C(=O)NC(C)C)C2(C)C)c1OC` (stereo not drawn) it was 15.8 µM (active); in that of `COC(=O)c1sccc1NC(=O)CSc1ccc(Cl)cc1`, 15.8 µM (active); in that of `CCOC(=O)C1=C(N)n2c(s/c(=C\c3ccco3)c2=O)=C(C(=O)OCC)C1c1ccco1` (stereo not drawn), 1.26 µM (active).
On to `O=C(CCNC(=O)Cn1ccc2ccccc2c1=O)NCCCN1CCN(c2ccc(F)cc2)CC1`, for which the AC50 result was “inactive”.
As for `NC1(C(=O)O)C[C@H](C(=O)O)[C@H](C(=O)O)C1` (stereo partly drawn), the AC50 is 6.31 µM (active).
For the compound `COc1ccc(C(=O)N2CCC[C@@]3(CCN(CC(C)C)C3)C2)cc1`, the “activity, negative = inhibition” value was 1.28%.
The same measure, in the same setting: in the case of `O=C1[C@@H]2[C@H]3[C@H](O)[C@H](O)C/C(=N/OC[C@@H](O)COCc4ccco4)[C@@H]3CC[C@H]2C(=O)N1c1ccc(F)cc1F` it was -0.354% [at 11.4 µM].
`O=C1Nc2ccccc2C(O)(C(=O)NCc2ccc3c(c2)OCO3)N1c1ccc(Cl)c(Cl)c1` (stereo not drawn): the “activity, negative = inhibition” value was -27.3%.
The same measure, in the same setting: in the case of `N[C@H](Cn1ccc(=O)n(Cc2ccccc2C(=O)O)c1=O)C(=O)O` it was 4.53%; in that of `O=C(O)CCCSc1nc2ccccc2s1`, -7.61% [at 11.4 µM].
The same measure, in the same setting: in the case of `COc1ccccc1-c1nc(N2CCN(C)CC2)c2ccccc2n1` it was 11.5% [at 2.29 µM].
As for `O=C1c2ccccc2C(=O)N1CC1c2ccccc2CCN1S(=O)(=O)c1ccccc1` (stereo not drawn), the AC50 is 3.16 µM (active).
Same read-out and setting: the same measure for `Cc1cc(C)n2nc(SCc3cc(=O)oc4ccc5ccccc5c34)nc2n1`: 8.91 µM (active).
As for `CC(C)NC(=O)N1CCCC2(CCN(C(=O)c3ccncc3)CC2)C1`, the “activity, negative = inhibition” value is 17%.
For the compound `Cc1ccc(C)c(-c2cc(C(=O)NCc3cccs3)c3ccccc3n2)c1`, the AC50 is 1.26 µM (active).
Regarding `CCOC(=O)CSc1cc(CS(=O)c2ccc(Cl)cc2)nc(-c2ccccc2)n1` (stereo not drawn), the AC50 was 1.26 µM (active).
On the same count and under the same terms, in the case of `CC(C)n1c(N2CCN(C(=O)Nc3ccccc3)CC2)nc2ccccc21` it was 6.31 µM (active).
Consider `O=C(CN1CCc2ccccc21)NC(=O)NCc1ccco1`, for which the AC50 was 15.8 µM (active).
In the case of `Cn1cnc([N+](=O)[O-])c1SCC(=O)O`, the activity, negative = inhibition is 4.52% [at 11.4 µM].
Regarding `Cc1cc(NC(=O)CSc2n[nH]c(-c3cccs3)n2)no1`, the AC50 is 12.6 µM (active).
Still for that read-out and setting: the same measure for `Cc1nn(C(=O)c2ccco2)c(C)c1Sc1ccc(Br)cc1`: 3.98 µM (active).
With `COCC(=O)N1CCC2(CCCN(C(=O)Nc3ccccc3)C2)CC1`, the “activity, negative = inhibition” value was 0.7%.
The same measure, in the same setting: the same measure for `C/C=C\C1=C(CO)C(=O)C2O[C@]2(CC=C(C)C)C1=O` (stereo partly drawn): 9.54% [at 11.4 µM].
As to `Clc1ccccc1CSc1nnc(-c2ccncc2)o1`, the AC50 is 0.447 µM (active).
Take `CCCCC(=O)NNC(=S)NC(=O)c1cccc([N+](=O)[O-])c1`: the AC50 was 10 µM (active).
In the case of `Cc1cc(-c2ccc(/C=N/n3cnnc3)o2)c([N+](=O)[O-])cc1C`, the AC50 was 2.51 µM (active).
Regarding `Cc1cccc(NC(=O)CSc2nc3ccccc3c3nc(CCc4c(C)n[nH]c4C)nn23)c1`, the AC50 is 1.26 µM (active).
Turning to `COc1ccc([N+](=O)[O-])cc1NC(=S)NC(NC(=O)Cc1ccc(OC)c(OC)c1)C(Cl)(Cl)Cl` (stereo not drawn), the AC50 is 1.26 µM (active).
On to `COc1cccc(-c2[nH]nc3c2C(c2ccsc2)C(C#N)=C(N)O3)c1` (stereo not drawn), for which the AC50 was 2.51 µM (active).
In the case of `Cn1c(CNS(=O)(=O)c2ccc(F)cc2)n[nH]c1=S`, the “activity, negative = inhibition” value was -10.4%.
